Test results: PubChem BioAssay (NCATS)
Records with an inconclusive call do not appear. Activity calls are given as the source filed them. The call rests on the fitted dose curve; in most records, active means well fitted inhibition curve with a large enough effect; inconclusive means small, poorly fitted or top-dose-only effect; inactive means flat fitted curve, though single readings scatter.

assay: Primary qHTS for inhibitors of nuclear receptor binding SET domain protein 2 (NSD2) in an isogenic RCH-ACV NSD2 p.E1099K mutant (9B) (AID 1645876); details: RCH-ACV (leukaemia line) NSD2 E1099K (9B) viability, CellTiter-Glo, 72 h; series mostly up to 44.9 µM; activity change, negative = viability loss: at the top concentration; further: nearly all actives have a fitted effect of over 70% in size
On the % scale 0 is the no-effect control and ±100 the full control effect; potency means the concentration at half of the fitted maximal effect.

SMILES | activity change, negative = viability loss | outcome | Potency
Cn1cc(S(C)=O)c(=O)c2ccc(F)cc21 (stereo not drawn) | 7.89% (inactive) |  | 
O=C(O)c1ccc(OCCN2CCCCC2)cc1 |  | inactive | 
COC(=O)c1cc(Cl)ccc1NS(=O)(=O)C(F)(F)F |  | inactive | 
CCc1cc2cc(OC)c(OC)cc2c(Cc2ccccc2)n1 |  |  | 23.7 µM (active)
Cc1cccc(N(C)C(=S)Oc2ccc3c(c2)C2CCC3C2)c1 (stereo not drawn) | -49.1% (inactive) |  | 
CN1CCC(=C2c3ccccc3CCc3cccnc32)CC1 | -0.91% (inactive) |  | 
OC[C@]1(O)OC[C@@H](O)[C@H](O)[C@@H]1O |  | inactive | 
Nc1nc(=O)n([C@@H]2O[C@H](CO)[C@@H](O)[C@@H]2F)cc1I |  |  | 1.68 µM (active)
COC(=O)c1c(Cl)c(Cl)c(C(=O)OC)c(Cl)c1Cl | -3.06% [at 91.9 µM] (inactive) |  | 
O=C(CCCl)NCc1ccccc1 | -8.22% (inactive) |  | 
CCO[C@H](Cc1ccc(OCCc2ccc(OS(C)(=O)=O)cc2)cc1)C(=O)O | 5.51% (inactive) |  | 
Cc1nc([N+](=O)[O-])cn1-c1ccc([N+](=O)[O-])cc1 | 4.54% (inactive) |  | 
CC(C)=CCNc1ncnc2c1ncn2[C@@H]1O[C@H](CO)[C@@H](O)[C@H]1O |  |  | 1.68 µM (active)
CC(CC(C#N)(c1ccccc1)C(C)C)N(C)C (stereo not drawn) | -22.4% (inactive) |  | 
O=C(CCCCC(=O)Nc1c(I)cc(I)c(C(=O)O)c1I)Nc1c(I)cc(I)c(C(=O)O)c1I | -4.39% (inactive) |  | 
O=C(CO)[C@@H](O)[C@H](O)[C@@H](O)CO |  | inactive | 
CCCCCCOC(=O)NC(=N)c1ccc(NCc2nc3cc(C(=O)N(CCC(=O)OCC)c4ccccn4)ccc3n2C)cc1 |  |  | 18.6 µM (active)
C#CC(C)(CC)OC(=O)c1ccccc1C(=O)O (stereo not drawn) |  | inactive | 
